Structures can show the parent of a compound that is named as a salt.
test system: LOC_OS04G57630-cb004; test: thermal shift delta Tm vs DMSO control; higher = stronger stabilization (binding); settings: 12.5 µM; protein concentration 2 µM
In short: (§1)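 Thermal shift values come from differential scanning fluorimetry on purified rice kinase domains made in E. coli, with melting temperatures obtained from Boltzmann fits. Samples of 19.5 μl held 2 μM kinase, 100 mM potassium phosphate pH 7.5, 150 mM NaCl, 10% glycerol, 5 × SYPRO Orange and compound in DMSO, and were heated from 25°C to 95°C at 0.05°C/s. Each shift is a triplicate mean relative to the DMSO-only protein sample.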
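Further: purified Escherichia coli-expressed rice kinase domain construct.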

Row | SMILES | thermal shift delta Tm [°C]
1 | CCc1nc(-c2cccc(C)c2)c(-c2ccnc(NC(=O)c3ccccc3)c2)s1 | 0.17
2 | C[C@@]1(C(=O)Nc2ccc(F)nc2)CCCN1c1nc(Nc2cc(C3CC3)n[nH]2)c2cccn2n1 | 0.45
3 | COc1ccc(Cl)cc1NC(=O)Nc1cc(C)nc2ccccc12 | 0.07
4 | C=CC(=O)Nc1cccc(Nc2nc(Nc3ccc(OCCOC)cc3)ncc2F)c1 | 3.06
5 | CC(C)c1c2cc(-c3ccnc(NC4CCC(NC5CCOCC5)CC4)n3)ccc2nn1C (stereo unspecified) | 1.43
6 | C[C@H]1CNC(=O)c2cnn3ccc(nc23)N[C@H](C)c2cc(F)ccc2O1 | 1.68
7 | Cn1cc(-c2ccc3c(c2)CCN3C(=O)Cc2cccc(C(F)(F)F)c2)c2c(N)ncnc21 | 1.69
8 | Cn1c(=O)c(F)c(Nc2ccc(I)cc2F)c2c(=O)n(C[C@@H](O)CO)cnc21 | 0.47
9 | CNC(=O)c1cccc(-c2ccc3c(N4CCOC[C@@H]4C)nc(N4CCOC[C@@H]4C)nc3n2)c1 [Vistusertib (AZD2014)] | -0.14
10 | Cc1nc(Nc2cnn(C3CCNCC3)c2)nc2c1N(C)C(=O)c1cc3ccccc3cc1N2C | 0.88
11 | COc1cc2/c(=N/c3ccc(Br)cc3F)nc[nH]c2cc1OCC1CCN(C)CC1 [Vandetanib (ZD6474)] | 2.9
12 | CCn1c(C(=O)N(C2CC2)C2CC2)cc2c3c(ncn3C)c(Nc3cc(C)n(C)n3)nc21 | 0.17
13 | OCCn1cc(-c2cnc3nnn(Cc4ccc5ncccc5c4)c3n2)cn1 | -0.21
14 | N#CC[C@H](C1CCCC1)n1cc(-c2ncnc3[nH]ccc23)cn1 | 0.1
15 | CCn1nc(C2CCN(C(=O)CCO)CC2)nc1-c1cnc(N)c(-c2nnc(C(C)(C)C)o2)n1 | 0.47
16 | CC(C)(C)c1cc(NC(=O)Nc2ccc(Oc3ccnc4[nH]c(=O)cnc34)cc2F)n(-c2ccccc2)n1 | 10.3
17 | CO[C@H]1CC[C@H](N2C(=O)CNc3ncc(-c4ccc(C(C)(C)O)nc4)nc32)CC1 | -0.07
18 | CC[C@@H]1C(=O)N(C)c2cnc(Nc3ccc(C(=O)N[C@H]4CC[C@H](N5CCN(CC6CC6)CC5)CC4)cc3OC)nc2N1C(C)C [Volasertib (BI 6727)] | 0.28
19 | COc1ccc2c(c1)[C@]1(C[C@H]1c1ccc3c(/C=C/c4ccc(CN5C[C@@H](C)O[C@@H](C)C5)cc4)n[nH]c3c1)C(=O)N2 | 7.27
20 | O=C(Nc1nc2cccc(-c3ccc(CN4CCS(=O)(=O)CC4)cc3)n2n1)C1CC1 [Filgotinib (GLPG0634)] | 0
21 | CCn1c(-c2nonc2N)nc2c(C#CC(C)(C)O)ncc(OC[C@H]3CCCNC3)c21 | 0.06
22 | Cc1cnc(Nc2ccc(OCCN3CCCC3)cc2)nc1Nc1cccc(S(=O)(=O)NC(C)(C)C)c1 | 1.75
23 | Cc1cc(Nc2cc(N3CCN(C)CC3)nc(/C=C/c3ccccc3)n2)n[nH]1 [ENMD-2076 L-(+)-Tartaric acid] | 4.1
24 | CC#CC(=O)N1CC[C@@H](n2c(=O)n(-c3ccc(Oc4ccccc4)cc3)c3c(N)ncnc32)C1 [ONO-4059 (GS-4059) hydrochloride] | 0.32
25 | CCN1CCN(Cc2ccc(Nc3ncc(F)c(-c4cc(F)c5nc(C)n(C(C)C)c5c4)n3)nc2)CC1 | 1.35
26 | CN(C)C[C@@H]1CCn2cc(c3ccccc32)C2=C(C(=O)NC2=O)c2cn(c3ccccc23)CCO1 | -0.32
27 | CN1CCN(Cc2ccc(NC(=O)Nc3ccc(Oc4ccnc(N)n4)cc3)cc2C(F)(F)F)CC1 | 6.19
28 | O=C(NOCCO)c1ccc2cncn2c1Nc1ccc(I)cc1F | -0.36
29 | CCCCCCCCCCCCc1ccc(S(=O)(=O)Nc2nncs2)cc1 | -0.02

test system: LOC_OS05G07850-cb002; test: as above; settings: 12.5 µM; protein concentration 2 µM
In short: as §1

Row | SMILES | thermal shift delta Tm [°C]
30 | CC(C)(C)c1cnc(CSc2cnc(NC(=O)C3CCNCC3)s2)o1 | 0.35
31 | CN(C)C/C=C/C(=O)Nc1cc2c(Nc3ccc(F)c(Cl)c3)ncnc2cc1O[C@H]1CCOC1 [Afatinib (BIBW2992) Dimaleate] | 7.65
32 | O=C1c2c(O)cc(O)cc2OC(c2ccc(O)c(O)c2)C1O (stereo unspecified) [Taxifolin (Dihydroquercetin)] | 3.32
33 | CCN(CC)CCNC(=O)c1c(C)[nH]c(/C=C2\C(=O)Nc3ccc(F)cc32)c1C [Sunitinib Malate] | 8.46
34 | COc1cc(Nc2ncc(F)c(Nc3ccc4c(n3)N(COP(=O)(O)O)C(=O)C(C)(C)O4)n2)cc(OC)c1OC [Fostamatinib (R788)] | 12
35 | CC(C)(C)c1nc(-c2ccc(NC(=O)Nc3cccc(C(F)(F)F)c3)c3ccccc23)c2c(N)nccn12 [kira6] | 6.62
36 | CNC(=O)c1cc(Oc2ccc(NC(=O)Nc3ccc(Cl)c(C(F)(F)F)c3)cc2)ccn1 [Sorafenib Tosylate] | 9.63
37 | CC(=O)Nc1nc(C)c(-c2ccc(Cl)c(S(=O)(=O)NCCO)c2)s1 | 4.94
38 | CCc1nc(-c2cccc(C)c2)c(-c2ccnc(NC(=O)c3ccccc3)c2)s1 | 4.1
39 | C[C@@]1(C(=O)Nc2ccc(F)nc2)CCCN1c1nc(Nc2cc(C3CC3)n[nH]2)c2cccn2n1 | 6.93
40 | COc1ccc(Cl)cc1NC(=O)Nc1cc(C)nc2ccccc12 | 0.02
41 | C=CC(=O)Nc1cccc(Nc2nc(Nc3ccc(OCCOC)cc3)ncc2F)c1 | 12.6
42 | CC(C)c1c2cc(-c3ccnc(NC4CCC(NC5CCOCC5)CC4)n3)ccc2nn1C (stereo unspecified) | 6.4
43 | C[C@H]1CNC(=O)c2cnn3ccc(nc23)N[C@H](C)c2cc(F)ccc2O1 | 10.8
44 | Cn1cc(-c2ccc3c(c2)CCN3C(=O)Cc2cccc(C(F)(F)F)c2)c2c(N)ncnc21 | 6.67
45 | Cn1c(=O)c(F)c(Nc2ccc(I)cc2F)c2c(=O)n(C[C@@H](O)CO)cnc21 | 1.59
46 | CNC(=O)c1cccc(-c2ccc3c(N4CCOC[C@@H]4C)nc(N4CCOC[C@@H]4C)nc3n2)c1 [Vistusertib (AZD2014)] | 0.07
47 | Cc1nc(Nc2cnn(C3CCNCC3)c2)nc2c1N(C)C(=O)c1cc3ccccc3cc1N2C | 6.28
48 | COc1cc2/c(=N/c3ccc(Br)cc3F)nc[nH]c2cc1OCC1CCN(C)CC1 [Vandetanib (ZD6474)] | 9.77

Row | SMILES | thermal shift delta Tm [°C]
49 | CCn1c(C(=O)N(C2CC2)C2CC2)cc2c3c(ncn3C)c(Nc3cc(C)n(C)n3)nc21 | 6.42
50 | OCCn1cc(-c2cnc3nnn(Cc4ccc5ncccc5c4)c3n2)cn1 | 0.33
51 | N#CC[C@H](C1CCCC1)n1cc(-c2ncnc3[nH]ccc23)cn1 | 6.97
52 | CCn1nc(C2CCN(C(=O)CCO)CC2)nc1-c1cnc(N)c(-c2nnc(C(C)(C)C)o2)n1 | 8.76
53 | CC(C)(C)c1cc(NC(=O)Nc2ccc(Oc3ccnc4[nH]c(=O)cnc34)cc2F)n(-c2ccccc2)n1 | 12.5
54 | CO[C@H]1CC[C@H](N2C(=O)CNc3ncc(-c4ccc(C(C)(C)O)nc4)nc32)CC1 | 0.66
55 | CC[C@@H]1C(=O)N(C)c2cnc(Nc3ccc(C(=O)N[C@H]4CC[C@H](N5CCN(CC6CC6)CC5)CC4)cc3OC)nc2N1C(C)C [Volasertib (BI 6727)] | 1.33
56 | COc1ccc2c(c1)[C@]1(C[C@H]1c1ccc3c(/C=C/c4ccc(CN5C[C@@H](C)O[C@@H](C)C5)cc4)n[nH]c3c1)C(=O)N2 | 12.3
57 | O=C(Nc1nc2cccc(-c3ccc(CN4CCS(=O)(=O)CC4)cc3)n2n1)C1CC1 [Filgotinib (GLPG0634)] | 4.98
58 | CCn1c(-c2nonc2N)nc2c(C#CC(C)(C)O)ncc(OC[C@H]3CCCNC3)c21 | 0.29
59 | Cc1cnc(Nc2ccc(OCCN3CCCC3)cc2)nc1Nc1cccc(S(=O)(=O)NC(C)(C)C)c1 | 8.73
60 | Cc1cc(Nc2cc(N3CCN(C)CC3)nc(/C=C/c3ccccc3)n2)n[nH]1 [ENMD-2076 L-(+)-Tartaric acid] | 11.2
61 | CC#CC(=O)N1CC[C@@H](n2c(=O)n(-c3ccc(Oc4ccccc4)cc3)c3c(N)ncnc32)C1 [ONO-4059 (GS-4059) hydrochloride] | -0.32
62 | CCN1CCN(Cc2ccc(Nc3ncc(F)c(-c4cc(F)c5nc(C)n(C(C)C)c5c4)n3)nc2)CC1 | 12.6
63 | CN(C)C[C@@H]1CCn2cc(c3ccccc32)C2=C(C(=O)NC2=O)c2cn(c3ccccc23)CCO1 | 5.79
64 | CN1CCN(Cc2ccc(NC(=O)Nc3ccc(Oc4ccnc(N)n4)cc3)cc2C(F)(F)F)CC1 | 11.9
65 | O=C(NOCCO)c1ccc2cncn2c1Nc1ccc(I)cc1F | -0.3
66 | CCCCCCCCCCCCc1ccc(S(=O)(=O)Nc2nncs2)cc1 | 0.11

From the supplement of paper PMC9694430
